The text below walks through data of PubChem BioAssay.

The structures appear in SMILES notation. Inconclusive results are not listed. A number with no mark means an inactive call.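 How the source made its calls: active means cell viability at or below a set limit in both duplicate runs, the limit being the all-compound median minus 4 SD (cut at about 23% in these data, passing the limit was not always enough); inconclusive means no clear call, values can overlap the other calls; inactive means the rest.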

The assay can be described thus: viability of HCT116 without oncogenic beta-catenin – human colon tumor cells, pilot screen (AID 823).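 Further: 0% = wells killed by 20 µM Hyamine and 100% = untreated DMSO cell wells.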 The conditions noted are these: HCT116 beta-catenin knockout viability, CellTiter-Glo, 60 h; at 10 µM; hits give low values. Background: ATP-based viability assays read luminescence as a measure of living cells.
One may read the viability as a read-out of living cells in per cent, often relative to untreated cells. `COc1cc(OC)c(NC2c3ccccc3C(=O)N2c2cc(C)ccn2)cc1Cl` (stereo unspecified): the viability is 92.9%.
Then `CC(=O)Nc1ccc(NC(=O)CSc2nccn2Cc2ccccc2)cc1`, with 86.9%; and `CCn1c(C(=O)NC(C)c2ccc3c(c2)OCCO3)cc2sccc21` (stereo unspecified), with 96.1%.
On to `Cn1c(Cn2c(=O)sc3ccccc32)nnc1SCC(=O)N1CCCC1`, for which the viability was 97%.
The figure for `CN1CCc2c(sc3c2C(=O)NC(c2ccc(-c4cccc(Cl)c4)o2)N3)C1` (stereo unspecified) is 97.6%; for `NC(=O)C1CCN(CCCNC2CC(=O)N(Cc3ccc(N4CCCC4=O)cc3)C2=O)CC1` (stereo unspecified) it is 98.7%; for `O=C(NCCN1CCOCC1)c1ccc2c(c1)N(Cc1ccccc1)CCS2` it is 93.2%.
Then `COc1ccc(C2C(C(=O)N3CCN(c4ccccc4)CC3)c3ccccc3C(=O)N2C)cc1OC` (stereo unspecified), with 97.1%; and `CC(=O)Nc1ccc(S(=O)(=O)N2CCN(c3cc(C)ccc3C)CC2)cc1`, with 85.7%.
Then `COc1ccccc1NC(=O)CSc1ncn[nH]1`, with 98.2%.
On to `Cc1ccc(/C=N/n2c(C)nnc2C)cc1`, for which the viability was 87.4%.
Regarding `C=CCSC1=C(C#N)C(c2ccc(C(C)C)cc2)CC(=O)N1` (stereo unspecified), the viability is 92.2%.
The figure for `COc1ccccc1NC(=O)C1=C(C)Nc2nnnn2C1c1cccc(C)c1` (stereo unspecified) is 82.3%; for `CC(C)N1C(=O)CCC1C(=O)N1CCN(c2ccccn2)CC1` (stereo unspecified) it is 107%.
Then `Cc1ccc(Cl)cc1N1CCN(C(=O)C2CCC(=O)N2C(C)C)CC1` (stereo unspecified), with 93.6%.
Then `COc1ccc(Cl)cc1S(=O)(=O)n1ccnc1C(C)C`, with 102%.
